# Source: PubChem BioAssay AID1347426 (Functional Genomics Laboratory (NCATS/FGL), 2020)
# In all, about 31,000 sequences went through this assay and about 1,400 (4.5%) were called active. Only a selection was taken, and actives are over-represented in it overall. Values without a mark were called inactive.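 How the source made its calls: active means median seed-adjusted z-score above 1 or below -1; inactive means the rest.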
# Experiment: Novel Modifiers of Survival Motor Neuron (SMN) Protein: Gene Identification via Genome-wide siRNA Screen
# Conditions: HEK293T SMN2-luciferase reporter, siRNA knockdown, 72 h; actives lie on both sides
# From the text: Spinal muscular atrophy (SMA) is the most common neuromuscular autosomal recessive disorder and one of the leading genetic causes of infant death. SMA results from mutations inducing loss of function or deletion in the survival of motor neuron-1 gene (SMN1), leading to deficiency of the survival motor neuron (SMN) protein. Although a second nearly identical gene, SMN2, is retained in humans, its expression primarily produces an aberrantly spliced isoform that is largely unstable and quickly degraded. We performed a genome-wide RNAi screen using a cell-based reporter assay to identify genes and pathways that modulate SMN protein stability. The screen identified over 200 genes that led to the greatest increase or decrease in luciferase expression.
# Using HEK293T cells stably expressing a luciferase reporter that combines the promoter and splicing based cassettes in tandem with the major portion of the native SMN2 cDNA with luciferase, we performed a genome-wide RNAi screen to identify modulators of SMN protein levels. Luciferase is expressed when full-length SMN protein is generated with luminescence signal proportional to SMN protein levels. Our luciferase-based reporter assay was used to screen Ambion Silencer Select Human Druggable Genome siRNA library (10418 genes, 3 unique siRNAs per gene) using lipid-based reverse transfection.
# Briefly, 1 pmol of each siRNA was spotted to a well of a 384-well plate (Corning, Corning, NY) and 20 microL of serum-free DMEM containing […] of Lipofectamine RNAiMax (Life Technologies, Carlsbad, CA) was then added to each well. Transfected cells were maintained at 37 degrees C in 5% CO2 for 72 hours, 20 microL of ONE-Glo Reagent (Promega) was added to wells for luciferase quantification. Raw luminescence reads were normalized to Ambion(R) Silencer(R) Negative Control #2 siRNA, then log10 transformed. A robust statistical measure of median absolute deviation (MAD) to standardize siRNA activities from each screen. Common Seed Analysis was used to help prioritize clean hits as opposed to those appearing to arise from seed based off-target effects. Candidate modulators were defined as the genes having a MAD score greater than 1.0 or less than -1.0.
row,Sequence,median seed-adjusted z-score
1,GUACUUUUGACAACAUUUATT against NAT13,0
2,GGUUGUUUUGGAAACCGAATT against NAT12,-0.0807
3,GAUCUGAGCUUGUACAGAATT against PSMC2,-1.96 (active)
4,GGACAUUCGUCAGAUUUAUTT against TEAD1,1.31 (active)
5,CAGUGGUAAGAAAGAGAAATT against NRCAM,-0.0304
6,CUAUACUCUUCGCUCCUAUTT against SIGMAR1,-1.4 (active)
7,GGAUGUCCAGAGGCACUAATT against POLA2,-0.114
8,CAAAUUGAGUCACUCUUAATT against MGAT2,-0.124
9,GACGCGGUAUGUAGACAUATT against NAT8B,0.206
10,CGCAAAAGGCUACCACGAATT against CD300LF,-0.264
11,CUGUUUAACUGUGAGAUCATT against ANP32E,-0.0648
12,GAACCAUCUCAAUACUAUUTT against DACH2,-0.00102
13,GGGACAUCCGAGAUCCUAATT against LAMB1,1.07 (active)
14,GGAUGGUUGUGAGCCGCUATT against ZNF784,0.291
15,GCUCGUGAUUGAUGCUGCATT against NGB,0
16,GGAUGGUAGUGUCUGACUUTT against MGLL,0.288
17,CACUGUCCUUGGGUGAAUATT against ZDHHC20,-0.936
18,GGGUGUAAAAUGCACGUUUTT against CLDN16,-0.868
19,GGAAAGAGAACGAAUCGAATT against PPM1D,-0.66
20,GUCAUCAACGGAAACAUAATT against EIF3G,-0.198
21,GCAGUAGACUGAGCAGCAATT against TMTC4,-1.16 (active)
22,GGUUCCUUAUUAUAGUCCATT against GPR63,-0.0154
23,GAGAUAUUUGAGUCGUUAATT against GBP7,0

row,Sequence,median seed-adjusted z-score
1,CGGAUUUGUUGCUAAAUGATT against PCDHB8,1.15 (active)
2,GCACCGUCAAGGAAGAUAATT against ADAMTSL1,-0.107
3,GAAGCUUGAGGAACACGAATT against GOLGB1,0.0851
4,GGUGGUGAAUGAAGGUUCATT against HINT1,0.873
5,CGGCCUUCAUCGCAGUACATT against SLC7A5,0.00397
6,UCUCCUUCUUCGGAACGAATT against SCAMP5,-0.303
7,GAAUGGACUGGUACCUAUUTT against ALDOB,-1.34 (active)
8,GGAGUCUACUUUACCGGUATT against BPIL2,-0.63
9,GGACCACGAUGAUCAUUGATT against CRMP1,-0.354
10,GCACAUGUUUGGAGGAUUUTT against ZNRF2,0
11,CACAGUGUUUGAGAACUAUTT against RHOA,-0.219
12,CGACUGAACAAACCCUAUATT against ERCC3,0.155
13,CAGUGGAUAUCAAGCUUAATT against OPA1,-0.182
14,ACACAGCUGUUGUACCUCATT against MAP4,1.67 (active)
15,CCGUGCUGACCUCCAAAUATT against HBA1,-1.03 (active)
16,GACCUUAUAUGUGCAAGGATT against ZNF8,0.97
17,GAUUGAUAGAGACAAUUCATT against RNGTT,-1.55 (active)
18,CAAAGAGAUUUGUACAGAUTT against ZNF140,0.587
19,CUCUAGUCGCGUCAAGUUUTT against NISCH,-0.0757
20,GGACGUGGACCAUUACUGUTT against LITAF,0.0771
21,CAUCAAUGGUCAUAAUGCATT against HNRNPA2B1,1.33 (active)
22,CUCUCUUAGUGUCCUUAGATT against PCDHGC4,0.301
23,GGUAUUCCUGUUCAACAAATT against ZNF235,0.348

row,Sequence,median seed-adjusted z-score
1,CAACGUAUCAGAUUGAGAATT against ZNF281,1.19 (active)
2,CGACCAAGAUUAUGGAAUUTT against ADAMTS17,0.257
3,CAAACUUAAAGGUCAGAAATT against WHSC1,1.17 (active)
4,CAGGUACAGCGCAUCGUUATT against EDC4,0
5,GGUCACGGAUUGCUUUUUATT against DUS1L,0.0698
6,AAGACAUGAUGUUCCACAATT against ADCY6,-0.0652
7,CUCUUUCAAGUAUGAGACATT against INHA,0.231
8,CCAUCUCGACUGACAAGAATT against TNNI3K,-0.178
9,GAUUCUAGGAUAAGCACUATT against KLK8,0.736
10,CGUGGACAGCUGCAGAAAATT against EDIL3,0
11,CCAUCGAGUUCAUCGAUAATT against DUSP8,-0.0326
12,GACUGACACGGAAUAGUGUTT against ZNF286A,0.0368
13,CAGAUGAAGUGAUCGGUGATT against CIITA,-0.109
14,GAGCAAAUCAAAGAACUAATT against TSC22D1,0
15,GAACCACAAGGAGAAGUUUTT against PSMC3,-0.701
16,CCUCCUUGUUAGUGUCUUUTT against CLEC11A,-1.1 (active)
17,GCAUGGUACUCUAUAGUCUTT against FAT4,-0.363
18,GAGACGAGGAGGAAACUUUTT against DDX27,-0.131
19,CAGCCUACUUCAUAGCCUATT against GPR50,-0.0348
20,CGGUAUCACCGUUGAUGAATT against ARID1A,-1.14 (active)
21,GUACCAGUCCAGUCCAUGATT against CDKN2D,-0.455
22,AUACGGCUCUAACAGAUUATT against DBI,0.0661
23,CCUCAAAUGCAGUAUUUUUTT against HMOX1,0.45
